# Data taken from PubChem BioAssay AID652154 (Broad Institute, 2013).
# Hit rate of the full screen: of about 360,000 compounds, about 4,200 (1.2%) were called active.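 How the source made its calls: active means mean replicate inhibition at least 60% with every replicate also reaching 60%; inconclusive means only one of the two criteria is met; inactive means mean below 60% and not all replicates reaching 60%.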 This excerpt belongs to a sample that is enriched for actives.
# Assay: inhibitors of PAX8-driven TPO luciferase reporter, primary screen, RMG-I cells, single concentration (AID 652154);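 further: luciferase light reporting Pax8 driven TPO promoter activity; plate controls were median of neutral control wells for no effect and mitoxantrone controls for full effect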
# Conditions: SteadyGlo, 24 h, at 12.6 µM, hits give high values
row,Compound,inhibition
1,CSc1nnc(NC(=O)c2nc(S(=O)(=O)Cc3ccc(C)cc3)ncc2Cl)s1,54.7% (inactive)
2,COc1ccccc1NC(=O)N1CCCCN2[C@H](C1)[C@H](c1ccc(-c3ccccc3)cc1)[C@@H]2CO,-14.1% (inactive)
3,CCOc1cc(C(=O)N2CCc3cc(OC)c(OC)cc3C2)ccc1OC(F)F,86.2% (active)
4,CO[C@H]1O[C@H](CO)[C@@H](OC(=O)Nc2ccccc2)[C@H](OC(=O)Nc2ccc3c(c2)OCO3)[C@H]1OC(=O)Nc1ccc2c(c1)OCO2,16.9% (inactive)
5,COc1ccc(NC(=O)Nc2ccc3c(c2)C(=O)N([C@H](C)CO)C[C@H](C)[C@@H](CN(C)C(=O)NC2CCCCC2)OCCCC[C@@H](C)O3)cc1,19.9% (inactive)
6,C[C@H]1CN([C@@H](C)CO)C(=O)Cc2cc(NC(=O)Nc3ccc(F)cc3)ccc2O[C@H]1CN(C)C(=O)Nc1ccc(C(F)(F)F)cc1,59.7% (inactive)
7,Cc1ccc(S(=O)(=O)CCC(=O)Nc2nnc(CC(C)C)s2)cc1,82.8% (active)
8,C[C@H](CO)N1C[C@H](C)[C@@H](CN(C)Cc2ccc(C(F)(F)F)cc2)OCc2ccccc2-c2c(n(C)c3ccccc23)C1=O,24% (inactive)
9,Cc1noc(C)c1NC(=O)Nc1ccc2c(c1)C(=O)N([C@@H](C)CO)C[C@@H](C)[C@H](CN(C)C(=O)Nc1ccc(C(F)(F)F)cc1)OCCCC[C@@H](C)O2,-4.84% (inactive)
10,O=c1[nH]c2cccnc2n(CCNc2ncc(C(F)(F)F)cc2Cl)c1=O,-4.25% (inactive)
11,COc1ccc(N(C)C(=O)CCS(=O)(=O)c2cccc3nsnc23)cc1,1.7% (inactive)
12,COc1cc(/C=N/Nc2ccc(C)cc2)cc(Br)c1O,-15% (inactive)
13,O=C(Nc1ccccc1Cl)/C(Cl)=C(\Cl)S(=O)c1ccccc1 (stereo not drawn),111% (active)
14,O=C(CCS(=O)(=O)c1ccccc1)Nc1nc2c(s1)CCCC2,51.3% (inactive)
15,C[C@@H]1CCCCO[C@@H](CN(C)Cc2ccc(Cl)c(Cl)c2)[C@H](C)CN([C@H](C)CO)C(=O)c2cc(NC(=O)Nc3ccc(F)cc3)ccc2O1,102% (active)
16,O=C(C1CCCC1)N1CCCCN2[C@@H](CO)[C@H](c3ccc(-c4cccc(F)c4)cc3)[C@@H]2C1,6.9% (inactive)
17,O=C(Nc1cc(Cl)cc(Cl)c1)N[C@@H]1CC[C@H](CCNS(=O)(=O)c2cccc(F)c2)O[C@H]1CO,13.6% (inactive)
18,O=C(N[C@H]1CC[C@H](CCNS(=O)(=O)c2ccc(F)cc2)O[C@H]1CO)C1CCC1,5.47% (inactive)
19,COc1ccccc1-c1cn(CC[C@H]2CC[C@@H](NC(=O)Cc3ccccn3)[C@@H](CO)O2)nn1,-1.82% (inactive)
20,C=CCC[C@H](Cc1ccc(F)cc1)C(=O)OC[C@H](C)NC(=O)[C@H](CC=C)CC(=O)N(CCO)Cc1ccccc1,23.7% (inactive)
21,CC(C)NC(=O)N(C)C[C@@H]1OCCCC[C@@H](C)Oc2ccc(NC(=O)Cc3ccccc3)cc2C(=O)N([C@H](C)CO)C[C@H]1C,20.4% (inactive)
22,COCC(=O)Nc1ccc2c(c1)C(=O)N(C)C[C@H](OC)[C@@H](C)CN(CC1CC1)[C@@H](C)CO2,-3.11% (inactive)

row,Compound,inhibition
1,CCOc1c(Nc2cccc(Cl)c2)c(=O)c1=O,-11.1% (inactive)
2,COCC#Cc1ccc([C@H]2[C@H]3CN(Cc4ccncc4)CCCCN3[C@H]2CO)cc1,12.1% (inactive)
3,CC(C)NC(=O)N(C)C[C@H]1OCCCC[C@H](C)Oc2ccc(NS(=O)(=O)c3cccs3)cc2C(=O)N([C@H](C)CO)C[C@@H]1C,-10.4% (inactive)
4,CC(C)Cc1nnc(NC(=O)CCc2ccccc2)s1,-22.6% (inactive)
5,C[C@@H]1CCCCO[C@H](CN(C)CC2CCCCC2)[C@H](C)CN([C@H](C)CO)C(=O)c2cc(NC(=O)Nc3ccc(F)cc3)ccc2O1,69.8% (active)
6,Cc1ccc(OCC(=O)Nc2ccc(N3CCN(C(=O)c4ccco4)CC3)cc2)c(C)c1,7.91% (inactive)
7,C/C=C/c1ccc(C2[C@H]3CNC[C@@H]2N3C(=O)Nc2cc(F)ccc2F)cc1 (stereo partly drawn),-0.3% (inactive)
8,CCN1[C@@H]2c3cccc(=O)n3C[C@H]1[C@H](CO)[C@H]2C(=O)NC1Cc2ccccc2C1,-4.92% (inactive)
9,COc1ccccc1C#Cc1ccc2c(c1)O[C@@H](CN(C)Cc1cncnc1)[C@H](C)CN([C@@H](C)CO)S2(=O)=O,74.3% (active)
10,CC(=O)N1[C@H](CNC(=O)CN(C)C)[C@H](c2ccc(C3=CCCC3)cc2)[C@@H]1CO,10.8% (inactive)
11,C[C@@H]1CCCCO[C@H](CN(C)C(=O)NC2CCCCC2)[C@H](C)CN([C@@H](C)CO)C(=O)c2cc(NC(=O)Nc3ccc(F)cc3)ccc2O1,52.5% (inactive)
12,CO[C@H]1CN(C)C(=O)c2ccc(NC(=O)C3CC3)cc2OC[C@@H](C)N(C(=O)CN2CCOCC2)C[C@H]1C,8.74% (inactive)
13,CC(C)(C)OC(=O)NCCCCCNC(=O)c1nc[nH]c1C(=O)NCc1ccccc1,8.72% (inactive)
14,C[C@H](CO)N1C[C@H](C)[C@H](CN(C)CC2CC2)Oc2cc(-c3ccc(F)cc3)ccc2S1(=O)=O,-2.31% (inactive)
15,CN(C)CCNC(=O)c1cccc(-c2cnc3c(NC=O)cc(-c4cccc(C(F)(F)F)c4)cn23)c1,109% (active)
16,CN(C(=O)CN1C(=O)S/C(=C\c2ccccc2F)C1=O)C1CCS(=O)(=O)C1 (stereo not drawn),10.3% (inactive)
17,Cc1ccc(S(=O)(=O)Nc2ccc3c(c2)CC(=O)N([C@H](C)CO)C[C@@H](C)[C@H](CN(C)Cc2ccc(C(F)(F)F)cc2)O3)cc1,70.8% (active)
18,C[C@@H]1CN([C@@H](C)CO)S(=O)(=O)c2ccc(C#Cc3ccccc3F)cc2O[C@H]1CN(C)C(=O)c1ccc2c(c1)OCO2,101% (active)
19,COc1ccc(S(=O)(=O)N(C)C[C@H]2Oc3c(NC(=O)C4CCOCC4)cccc3C(=O)N([C@@H](C)CO)C[C@@H]2C)cc1,-8.86% (inactive)
20,Cc1ccc(S(=O)(=O)Nc2ccc3c(c2)C(=O)N([C@@H](C)CO)C[C@@H](C)[C@H](CN(C)CC2CC2)O3)cc1,-3.68% (inactive)
21,C[C@@H]1CCCCO[C@H](CN(C)C(=O)Nc2ccccc2)[C@H](C)CN([C@H](C)CO)C(=O)c2cc(NC(=O)Nc3ccccc3)ccc2O1,10.5% (inactive)
